Most compounds without a hit are left out; they make up all but 6% or so of the library.
D1 ag = Allosteric Agonists of the Human D1 Dopamine Receptor: qHTS; HEK293 T-REx D1 cells, calcium flux, agonist mode; activation, % at 2 µM; hit rate 1% among 360,000; AID 504660, 2011; in the data active = activation above about 30%; note: 0% is about no effect
Target sequence (P21728 whole entry, looked up): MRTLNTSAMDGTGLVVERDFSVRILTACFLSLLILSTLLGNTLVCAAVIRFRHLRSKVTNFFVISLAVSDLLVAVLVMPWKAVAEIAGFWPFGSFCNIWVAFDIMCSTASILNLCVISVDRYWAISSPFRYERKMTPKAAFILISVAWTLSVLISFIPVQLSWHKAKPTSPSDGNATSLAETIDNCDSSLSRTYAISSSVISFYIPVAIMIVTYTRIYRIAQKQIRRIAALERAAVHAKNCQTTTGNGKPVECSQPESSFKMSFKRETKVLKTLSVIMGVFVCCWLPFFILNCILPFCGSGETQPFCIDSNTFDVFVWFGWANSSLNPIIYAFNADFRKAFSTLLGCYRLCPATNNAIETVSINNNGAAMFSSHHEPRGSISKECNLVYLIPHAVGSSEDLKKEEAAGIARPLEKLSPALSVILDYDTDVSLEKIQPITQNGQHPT
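Tetracycline-induced HEK293 TREx D1 cells, force-coupled to calcium signalling, were dye-loaded with a no-wash calcium kit. Compound was pin-added after a 10 s baseline. Fluorescence was read kinetically at 1 cycle/s for 180 s, with calcium rises flagged as agonism.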
DRD3 antagonist = qHTS of D3 Dopamine Receptor Antagonist: qHTS; max response, negative = inhibition, %; D(3) dopamine receptor (Homo sapiens), P35462; hit rate 2.5% among 360,000; D3R cells, DiscoveRx beta-arrestin luminescence, antagonist mode; hits give low values; in the data active = max response below about -50%; inconclusive = no clear call, values can overlap the other calls; note: % is set by controls: 0 for no effect and ±100 for the full control effect
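Cells expressing the human receptor were seeded at 1500 cells/well, incubated overnight at 37 degrees C in 5% CO2, then exposed to library compounds with dopamine controls for 90 minutes at 37 degrees C before luminescent detection.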
D1 PAM = Potentiators of Human D1 Dopamine Receptor: qHTS; D(1A) dopamine receptor (Homo sapiens), P21728; HEK293 TREx D1 cells, calcium flux, dopamine EC20 potentiation; potentiation, % at 10 µM; hit rate 0.036% among 360,000; in the data active = potentiation above about 30%; note: 0% is about no effect
D1 antag = Antagonist of Human D 1 Dopamine Receptor: qHTS. activity change, negative = inhibition, % at 10 µM. HEK293 TREx D1 cells, calcium flux, dopamine EC80; hits give low values. D(1A) dopamine receptor (Homo sapiens), P21728. hit rate 3.2% among 360,000. AID 504652, 2011; in the data active = activity change below about -30%; note: % is set by controls: 0 for no effect and ±100 for the full control effect
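Compound effects on dopamine-evoked calcium signalling were measured in tetracycline-induced HEK293 Trex D1 cells. Dopamine at EC80 followed a 180 s compound pre-read, and fluorescence was tracked kinetically for 180 s more.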
DRD3 agonist = qHTS of D3 Dopamine Receptor Agonist: qHTS; D(3) dopamine receptor (Homo sapiens), P35462; D3R DiscoveRx beta-arrestin cells, luminescence, 90 min; max activation, %; hit rate 0.58% among 410,000; AID 652048, 2013; in the data active = max activation above about 30%; note: 0% is about no effect
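Cells at 1500/well, incubated overnight, then treated with pinned compounds (dopamine as control) for 90 min at 37 degrees C. DiscoveRx reagent added for 30 - 60 minutes at room temperature; luminescence read.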
An asterisk follows results filed as active; u = inconclusive; x = not tested or not shown.

SMILES	D1 ag	DRD3 antagonist	D1 PAM	D1 antag	DRD3 agonist
O=[S+]([O-])(c1c(F)cccc1F)N1CCN([S+](=O)([O-])c2csc3ccccc23)CC1	6	x	-4	-21	x
O=S(=O)(NCCSc1nc2ccccc2o1)c1ccccc1	7	13	-3	-33*	-3
CCOc1cc(CNCCSc2nnnn2-c2ccccc2)ccc1OC	30*	x	-1	-11	-12
COc1ccc(C(=O)C2CCN(C(=O)c3ccco3)CC2)cc1	4	3	-5	-40*	1
COc1ccc(Br)cc1C1NC(c2ccc3c(c2)OCO3)=CC(c2cc(Cl)ccc2O)N1 (centres undefined)	25	x	4	-15	x
C#CCN(C)CC/C=C1\c2ccccc2CSc2ccccc21	3	-71*	-23	-2	-21
CC1=CC(=C(C#N)c2nc3ccccc3s2)C=C(C)N1Cc1ccco1	44*	-56*	-10	-9	-18
Cc1n[nH]c(=S)n1/N=C/c1ccccc1OCc1ccc(Cl)cc1	2	-51*	-2	-87*	-4
CCOc1ccc(C(=O)N2CCN(Cc3ccccc3)CC2)cc1	2	u	-3	-6	-19
CC1(c2ccc([N+](=O)[O-])cc2)NC(=O)N(CC(=O)Nc2ccc(N3CCCCC3)cc2)C1=O (centres undefined)	18	-51*	5	33	-11
COC(=O)c1ccc2c(=O)n(CCc3ccc(S(N)(=O)=O)cc3)c(SCC(=O)C(C)(C)C)nc2c1	1	x	-2	-7	7
Cc1ccc(C(=O)C=CNNC(=O)c2ccccc2)cc1	1	-15	-2	1	-6
CCOC(=O)c1ccc(NC(=O)CCn2c(=O)c3cccn3c3ccccc32)cc1	86*	x	24	-16	2
COc1ccc(C2CC(=O)c3cc(-c4nc(-c5cccc([N+](=O)[O-])c5)cs4)c(=O)n(-c4cccc(C)c4)c3C2)cc1 (centres undefined)	0	x	0	2	-4
CCN1CCSc2ccc(C(=O)NCc3ccc(OC(C)C)cc3)cc21	4	-77*	-10	-16	-13
CCN(Cc1nc2ccccc2c(=O)[nH]1)C(=O)c1cc(C2CC2)nn1-c1ccccc1	0	2	4	-18	5
CC1=CC(C)(C)N(C(=O)c2ccc(F)cc2)c2cc3c(cc21)OCO3	72*	-10	0	16	-4
O=C1NC2(CCCCCC2)C(=O)N1Cc1ccccc1F	3	0	2	-33*	-2
COc1cccc(CNC(=O)NCc2noc3ccc(C)cc23)c1	1	x	-3	-4	6
C/C=C1\[C@H]2C=C(C)C[C@]1(N)c1ccc(=O)[nH]c1C2	x	x	x	x	7
COc1ccc(S(=O)(=O)N2CCC(O)(c3ccc(Cl)cc3)CC2)cc1OC	0	57	-4	-23	0
COCCNC(=S)N/N=C/c1ccc(-c2ccc([N+](=O)[O-])cc2)o1	88*	8	2	-4	-8
CC(C)C[C@H]1CNC(=S)N1CC1CCCN1C[C@H](Cc1ccc(O)cc1)N1C[C@H](Cc2ccccc2)N(CC2CCCCC2)C1=S (some centres undefined)	x	-81*	x	x	-44
COc1cccc(NC(=O)C2CCCN2C(=O)Nc2cccc(F)c2)c1 (centres undefined)	0	-16	-2	1	3
O=C(Nc1cccc(NC(=O)c2cccc([N+](=O)[O-])c2)n1)c1cccc([N+](=O)[O-])c1	4	-1	-9	-34*	0
SMILES	D1 ag	DRD3 antagonist	D1 PAM	D1 antag	DRD3 agonist
O=C1c2ccccc2S(=O)(=O)c2cc(N3CCC(C(=O)N4CCCCC4)CC3)ccc21	x	49	x	x	38*
CCC(C)NC(=O)COC(=O)Cc1sc(N)nc1-c1ccc(C)cc1 (centres undefined)	3	12	-5	-60*	4
COc1cccc(C(=O)NC2CCN(CC(=O)Nc3nccs3)CC2)c1	2	-24	-2	-33*	-5
COc1ccccc1N1CCN(Cc2cc3c(cc2Br)OCCO3)CC1	2	-76*	-7	-12	-20
CC(C)c1ccc(NC(=O)c2cc3c(=O)[nH]c4ccccc4c3n2C)cc1	1	x	4	10	-2
C=C1C(=O)C23CCC4C(C)(C(=O)OC)CCCC4(C)C2CCC1(O)C3 (centres undefined)	x	-106*	x	x	-29
O=C(NCc1cccnc1)c1ccc(Br)o1	0	13	-6	-32*	-1
COc1cc2c(cc1OC)CN(Cc1ccc(F)cc1)CC2	1	-30	-2	-5	-27
CN(C)CC(C)(C)CNS(=O)(=O)CC12CCC(CC1=O)C2(C)C (centres undefined)	-1	14	0	-75*	4
O=C(CCc1ccc(O)c(O)c1)NNC(=S)NCCc1ccccc1	7	-13	-6	-24	59*
Cc1cc(=O)n2[nH]c(SCc3ccccc3)nc2n1	0	30	-1	4	4
COC(=O)C1=C(C)N(Cc2ccco2)C(=O)N[C@H]1c1ccc(Br)cc1	-1	x	-2	28	x
CCc1cccc(CC)c1NC(=O)c1cc(S(=O)(=O)N2CCc3ccccc32)cn1C	1	x	-2	3	-17
O=c1oc2ccccc2cc1-c1nc2c(s1)CCc1ccccc1-2	21	11	-8	3	1
Cn1c(=O)c(NCCO)c2c3c(cccc31)C(=O)c1ccccc1-2	442*	-1	15	-42*	3
CCN1CCc2c(sc(-n3cccc3)c2C(C)NC(=O)Nc2cc(Cl)c(OC)cc2OC)C1 (centres undefined)	4	x	-6	-20	-21
Cc1ccc(CN2CCN(Cc3cnc(C)s3)CC2CCO)cc1 (centres undefined)	7	-60*	1	-2	-15
Cc1ccc2nc(N3CCC(C(=O)NCc4ccc(F)cc4)CC3)[nH]c2c1	1	x	3	-10	-7
CC(=O)OCc1c(C(F)(F)F)nn(C)c1Oc1ccccc1	-1	0	-2	-14	-7
